Bioassay records from PubChem BioAssay.
HEK cytotox: Cytotoxic Profiling in HEK 293 Cell Line of Diverse Libraries Using Quantitative High-Throughput Screening; HEK 293 viability, ATP luminescence (CellTiter-Glo), 48-72 h; Potency, µM (top dose mostly 115 µM), for the others: at the highest dose activity change, negative = cytotoxicity, hits mostly inhibitors; actives 6.6% (n = 94,000); AID 1345083, 2018; note: nearly all actives have a fitted effect of over 60% in size
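HEK 293 cells at 250 cells/well were exposed to compounds by pintool transfer for 48 or 72 hr at 37 degree Celsius, 5% CO2. Viability was read as ATP-coupled luminescence with CellTiter-Glo after 10 min at room temperature.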
GPT2 inh: Primary qHTS assay for inhibitors of Glutamate pyruvate transaminase 2 (GPT2) | Alanine aminotransferase 2 (Homo sapiens), Q8TD30 | Recombinant GPT2, coupled pyruvate oxidase/HRP Amplex Red fluorescence | Potency, µM (highest dose often 57.7 µM), without a hit: at the highest dose activity change, negative = inhibition, usual class: inhibitors | actives 0.25% (n = 100,000) | AID 1671188, 2021; note: nearly all actives have a fitted effect of over 60% in size
Target sequence (Q8TD30 whole entry, looked up): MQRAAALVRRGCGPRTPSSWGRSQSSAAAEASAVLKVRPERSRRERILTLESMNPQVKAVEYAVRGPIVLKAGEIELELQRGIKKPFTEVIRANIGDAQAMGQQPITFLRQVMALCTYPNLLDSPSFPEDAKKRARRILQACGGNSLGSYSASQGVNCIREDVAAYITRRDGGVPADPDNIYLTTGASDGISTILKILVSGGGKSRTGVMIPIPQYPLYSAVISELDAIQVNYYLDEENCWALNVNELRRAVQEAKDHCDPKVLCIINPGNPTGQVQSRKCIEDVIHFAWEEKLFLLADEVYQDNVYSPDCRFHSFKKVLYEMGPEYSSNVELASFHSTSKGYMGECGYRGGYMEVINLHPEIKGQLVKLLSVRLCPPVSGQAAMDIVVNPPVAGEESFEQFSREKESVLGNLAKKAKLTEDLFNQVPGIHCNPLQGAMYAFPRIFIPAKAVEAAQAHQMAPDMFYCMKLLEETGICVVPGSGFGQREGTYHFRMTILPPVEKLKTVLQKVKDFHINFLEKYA
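GPT2 10ng/uL, a-KG 250uM, L-Ala 2mM, HEPES pH7.5 + 0.0001% Tween; 30 min RT. Then Amplex mix (PO/HRP/ThPP), 30 min RT dark, fluorescence. AOA 50uM used as positive control.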
NPR1 antag: Natriuretic polypeptide receptor (hNpr1) antagonism - Primary qHTS. Atrial natriuretic peptide receptor 1 (Homo sapiens), P16066. HEK293 hNpr1 GloSensor cGMP, ANP-stimulated luminescence. Potency, µM (highest dose often 46.3 µM), inactives show at the highest dose activity change, negative = inhibition, most hits filed as inhibitors. actives 1.6% (n = 76,000); calls by dose curve; note: nearly all actives have a fitted effect of over 60% in size
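Compound pre-incubated 30 min at room temperature on GloSensor-loaded HEK293 cells stably carrying hNpr1 and the pGS-40F cGMP biosensor. Stimulation uses hNppA at 0.1 nM final; luminescence is taken at baseline and 20 min post-agonist.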
3T3 cytotox: Cytotoxic Profiling in NIH 3T3 Cell Line of Diverse Libraries Using Quantitative High-Throughput Screening; NIH 3T3 viability, CellTiter-Glo ATP luminescence, 48-72 h; Potency, µM (doses to about 96.7 µM), for the others: at the highest dose activity change, negative = cytotoxicity, hits mostly inhibitors; actives 4.3% (n = 94,000); note: nearly all actives have a fitted effect of over 55% in size
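Mouse fibroblast NIH 3T3 cells, 400 per well, received compound via pintool and were incubated for 48 or 72 hr prior to CellTiter-Glo ATP luminescence measurement.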
FLuc inh: Firefly luciferase inhibition profiling of diverse chemical library using quantitative high-throughput screening. Potency, µM (doses to about 115 µM), most hits filed as inhibitors. actives 2.5% (n = 76,000). purified P. pyralis luciferase, luminescence, biochemical. Luciferin 4-monooxygenase (Photinus pyralis), P08659; note: nearly all actives have a fitted effect of over 65% in size
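Purified P. pyralis luciferase (10nM final) in 50mM Tris acetate pH 7.5, 10mM Mg acetate, 0.01% Tween-20, 0.05% BSA with 10uM D-luciferin and 10uM ATP. Compounds titrated qHTS. Luminescence imaged on CCD.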
Numbers without * were called inactive; i = inactive; ? = inconclusive; nt = not tested or not shown; [ ] = remark or other dose. Rows were chosen to be rich in hits. Some 10% of all compounds tested hit in one or more screens of this group. Unless noted, calls come from the whole dose curve; as a rule, active = well fitted curve in the direction sought with a large enough effect; inconclusive = small, poorly fitted or top-dose-only effect, or another doubt; inactive = no such curve, though single readings can be large; an effect the other way counts as inactive or inconclusive. % is set by controls: 0 for no effect and ±100 for the full control effect; potency is the fitted concentration of half-maximal effect.

SMILES | HEK cytotox | GPT2 inh | NPR1 antag | 3T3 cytotox | FLuc inh
O=C(CCc1nc2ccc(Cl)cc2[nH]1)N1CC(CO)C2(CCNCC2)C1 (stereo not given) | -4% | -4% | 9% | -10% | i
O=C(Cc1c[nH]c2ncc(-c3cccnc3)cc12)NC1CCC1 | ? | -10%[88.5 µM] | 10%[70.6 µM] | 28µM* | i
CC(C)c1ccc(-n2cc(CN3CCCC(O)(CN(C)C)C3)cn2)cc1 (stereo not given) | 22µM* | -6% | 3% | ? | ?
COc1ccc(C(=O)NC[C@@H]2C=C(C)[C@H](Cc3nc4ccncc4[nH]3)C[C@H]2C(C)C)cc1 | 89µM* | 3%[88.5 µM] | -27%[70.6 µM] | ? | i
CC(=O)N1CCCN(Cc2ccc3c(c2)OCO3)c2ccccc21 | ? | -3% | 4% | ? | i
O=C(c1ccc(F)cc1)N1CCN(C(=O)c2nnn3c2COC(c2ccc(Cl)cc2)C3)CC1 (stereo not given) | 40µM* | 0% | -26% | ? | i
COc1ccccc1C(=O)N1CCCn2nc(C)c(-c3ccccc3-c3ccccc3)c21 | 89µM* | i | -1%[70.6 µM] | ? | i
O=C(CCC1CCN(C(=O)c2ccccc2)CC1)N1CCOCC1 | 7% | i | -2% | 4% | ?
O=C(Nc1ccc(Cl)cc1)N1CCN(Cc2ccccc2-c2cccnc2)CC1 | ? | -10% | nt | 35µM* | nt
O=C(NCCc1ccccc1)Nc1cccc(-c2ccc(N3CCCCC3)nn2)c1 | ? | -10% | 8.9µM* | -27% | 0.25µM*
Cc1nc(-c2ccncc2)ncc1C(C)NC(=O)CN1C(=O)CNC1=O (stereo not given) | -23% | -3% | -3% | -2% | i
O=C(c1noc(-c2ccc(F)cc2)n1)N1CCN(c2ccccc2)CC1 | ? | i | -7% | -32% | 40µM*
COc1cccc(CCC2CCCN(C(=O)c3ccc(OC)o3)C2)c1 (stereo not given) | 35µM* | 2% | -19% | ? | i
Cc1cccc(-n2nc(C)c(CCC(=O)N3CCOCC3)c2Oc2ccccc2C)c1 | ? | i | -12% | ? | i
COCCN1C(=O)[C@@H]2C[C@@H](CN2Cc2ccccc2)Oc2ccccc21 | ? | -14%[88.5 µM] | -1%[70.6 µM] | -23%[138 µM] | i
Cc1ccccc1-c1noc(CN2CCCC2=O)n1 | -8% | i | -2% | -27% | i
COc1cccc(-c2cc3c(=O)n(CCNC(=O)C4CCCCC4)ccn3n2)c1 | ? | i | ? | -24% | ?
O=C1CCN(S(=O)(=O)c2ccccc2)CCCN(Cc2cccc(OC(F)(F)F)c2)CCN1 | ? | -11% | -13% | ? | i
O=C1NCCCCCCN(Cc2ccncc2)[C@@H]2CN(Cc3ccc(O)cc3)CC[C@H]12 | -28% | 2% | -4% | ? | i
O=C(NC1CCN(c2ccc3nnc(-c4ccccc4)n3n2)C1)c1ccc(F)cc1 (stereo not given) | 5% | nt | nt | -3% | nt
O=C(CC[C@H]1NC(=O)c2ccccc2NC1=O)Nc1cccc(-c2ncn[nH]2)c1 | 0% | 4% | -5% | i | i
Cc1ncsc1C1N(C2CCN(Cc3cn(C)c4ccccc34)CC2)C(=O)C12CCCC2 (stereo not given) | 79µM* | 0% | 1% | -22% | i
O=C(NCC1CCCN(Cc2ncccn2)C1)c1ccc(-c2ccccc2)cc1 (stereo not given) | ? | ? | -1% | -9% | i
CC(C)Oc1cc(-c2ccc(C(C)N3CCOCC3)cc2)nc(N)n1 (stereo not given) | ? | i | 1% | ? | 35µM*
Cc1cnc(C)n1CCNC(=O)c1ccsc1 | 0% | 4% | 2% | -11% | i
SMILES | HEK cytotox | GPT2 inh | NPR1 antag | 3T3 cytotox | FLuc inh
COCC1CN(C)CC12CCN(C(=O)CCCc1ccccc1)CC2 (stereo not given) | ? | i | 2% | ? | i
CCc1ccc(CNC(=O)c2ccc3c(c2)N(CC)C2CCCCN2C3=O)cc1 (stereo not given) | ? | i | 0% | ? | i
O=C(NCc1cccnc1)c1cn2cc(-c3ccc(C(F)(F)F)cc3)sc2n1 | 20µM* | i | nt | ? | nt
Cc1ccc(CC2CCOC3(CCN(C(=O)c4cccs4)CC3)C2)cc1 (stereo not given) | 45µM* | -16% | ? | ? | i
O=C(c1ccc(Cl)cc1)N1CCC2(CC1)N(c1ccccc1)C(=O)CS2(=O)=O | -12% | i | -1% | -14% | i
O=C(c1nnc(COc2ccc(F)cc2)n1-c1ccccc1)N1CCC[C@@H]1C(c1ccccc1)c1ccccc1 | ? | 2% | -8% | 6.3µM* | i
O=C(NCCN[S+](=O)([O-])c1cccs1)c1ccc(-c2cncnc2)cc1 | -7% | nt | nt | ? | nt
O=C(c1cnc2c(c1)N(C(=O)CCc1ccccc1)CCC2)N1CCC(c2ccccc2)CC1 | 79µM* | -5% | 5% | ? | i
COCc1cc(CC2(NCc3ccccc3O)COC2)no1 | -1%[172 µM] | -7%[88.5 µM] | 0%[70.6 µM] | -17%[174 µM] | i
Cc1ccc(C)c(N2CCN(C(=O)c3cc4n(n3)CC(c3ccc(Cl)cc3)OC4)CC2)c1 (stereo not given) | 45µM* | i | -20% | ? | i
Cc1noc(C)c1-c1cc2c(cc(C)n2CCN(C)C)c(Nc2ccncn2)n1 | 100µM* | -6%[88.5 µM] | -20%[70.6 µM] | 25µM* | i
O=C(Nc1ccc(Cl)cc1)c1nc2c(o1)CCN(Cc1cccc(O)c1)CC2 | 32µM* | -12%[88.5 µM] | 2µM* | ? | 25µM*
COc1cccc(C(=O)N[C@@H]2CN(Cc3cccnc3)C[C@H]2CN(C)C)c1OC | ? | i | 6% | -22% | i
CC1=C[C@@H](CNC(=O)c2ccc(F)cc2)[C@H](C(C)C)C[C@H]1Cc1nnc(-c2ccncc2)o1 | 35µM* | -13% | ? | ? | i
COc1ccccc1-c1cccc(CN2CCC(NC(=O)c3cccc(Cl)c3)CC2)c1 | 45µM* | -7% | nt | ? | nt
